# Measured values published in PubChem BioAssay (NCI).
# The panel holds about 83,000 compounds, 20% with a hit somewhere; the sample as a whole holds those more often.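 96-well plates, one dose, 48 hours. Percent growth reported; active if below 10.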 Activity calls are given as the source filed them.
# Test system: OVCAR-5 ovarian
# Experiment: NCI-60 one-dose screen, 48 h (100 = growth as untreated, 0 = no growth, -100 = all killed)
# Details: 10 µM unless noted
# Experimental: Growth inhibition of the OVCAR-5 human tumor cell line is measured as a screen for anti-cancer activity. Cells are grown in 96 well plates and exposed to the test compound for 48 hours. Compounds are tested at a single concentration, which is 10^-5 M for most compounds. The reported endpoint is percent growth (GI% or GIPRCNT), where numbers from 0 - 100% represent growth inhibition, and numbers from -100% - 0 represent cell death. For example, a value of 40 represents 60% growth inhibition. A value of 0 means no net growth occurred over the course of the experiment. A value of -40 indicates 40% of cells at the beginning of the experiment died by the end of the experiment. A value of -100 means all cells are dead at the end of the experiment.
# NCI-60 Human Tumor Cell Lines Screen was performed using the standard one-dose NCI protocol, which is described in more detail at https://dtp.cancer.gov/discovery_development/nci-60/default.htm.
# Compounds with GIPRCNT values below 10 were considered active. Activity score was based on GIPRCNT using the following formula: […]
# Score is 0 for GIPRCNT values of 100 or above, 50 for GIPRCNT values of 0, and 100 for GIPRCNT values of -100.
row,SMILES,growth
1,Fc1ccc(-n2cc(COc3ncnc4sc5c(c34)CCCC5)nn2)cc1Cl,96.6% (inactive)
2,COc1ccc(/C=C\c2nc3ccccc3s2)cc1OP(=O)(O)O,75.4% (inactive)
3,Cc1cn(-c2cc(C(=O)Nc3cccc(C#Cc4cccc5[nH]nc(N)c45)c3)cc(C(F)(F)F)c2)cn1,44.2% (inactive)
4,CCSc1ccc2c(c1)N(CCCN1CCN(C)CC1)c1ccccc1S2,70% (inactive)
5,COc1cc(NCCCN(CC(C)C)CC(C)C)c2ncccc2c1,114% (inactive)
6,COc1ccc(C(=O)c2cc3c(N)c(C(=O)Nc4cccc(OC)c4)sc3nc2C)cc1,46.8% (inactive)
7,CCCN=C(N)c1ccc(NC(=O)c2ccc(C(=O)Nc3ccc(C(N)=NCCC)cc3)cc2)cc1,94.8% (inactive)
8,COc1ccc(C(=O)/C=C/c2ccc(OCc3ccccc3)c(OC)c2)cc1OC,107% (inactive)
9,CCOC(=O)C1CC(=O)c2cc(OC)c(OC)cc2C1 (stereo not given),101% (inactive)
10,COC(=O)Nc1ccc(NC(=O)OC)cc1,114% (inactive)
11,NS(=O)(=O)c1cccc(NC(=O)C(=O)C2C(=O)Nc3ccccc32)c1 (stereo not given),96% (inactive)
12,CC(=O)[C@@H]1CC[C@]2(C(=O)n3ccnc3)CC[C@]3(C)[C@H](CC[C@@H]4[C@@]5(C)Cc6c([nH]c7ccccc67)C(C)(C)[C@@H]5CC[C@]43C)[C@@H]12,105% (inactive)
13,COC(=O)CCCCCCCCC1(C)C=CC(C(C)O)=CC1 (stereo not given),120% (inactive)
14,COc1cc(C2NC(c3cc(OC)c(OC)c(OC)c3)C(C#N)(C#N)C2(C#N)C#N)cc(OC)c1OC (stereo not given),96.4% (inactive)
15,Clc1ccc(C2CC(c3cccc(Nc4ccncc4)c3)=NN2c2ccc(Cl)cc2)cc1 (stereo not given),65.4% (inactive)
16,CC1(C)CCCN1CCCN1c2ccccc2Sc2ccc(Cl)cc21,89.3% (inactive)
17,O=C(O)CNC(=O)CN1C(=O)c2ccccc2C1=O,101% (inactive)
18,CS(=O)(=O)Nc1cc(-c2ccc3ncnc(Nc4ccc5[nH]ncc5c4)c3c2)cnc1Cl,59.8% (inactive)
19,O=S(=O)(c1cccc(NC2=Nc3cccc4cccc2c34)c1)N1CCCC1,100% (inactive)
20,COc1cc2nc(-c3ccc(C(F)(F)F)cc3)cc(OCCCN3CCC(O)CC3)c2cc1OC,42.8% (inactive)

row,SMILES,growth
1,[2H]C1([2H])NC([2H])([2H])C([2H])([2H])N(c2ccc(Nc3ncc4cc(C(=O)N(C)C)n(C5CCCC5)c4n3)nc2)C1([2H])[2H],39.8% (inactive)
2,COc1cc(C(=O)/C=C/c2c(C)n([O-])c3ccc(Cl)cc3[n+]2=O)cc(OC)c1OC,86.6% (inactive)
3,CN(C)C(=O)c1cc2cnc(Nc3ccc(-c4csc5c(=O)cc(N6CCOCC6)oc45)cc3)nc2n1C1CCCC1,-9.43% (active)
4,O=C(Nc1ccccc1)Oc1ccccc1-c1ccccc1,90.5% (inactive)
5,c1ccc(-c2nn(-c3ccccc3)[n+](-c3cccc4ccccc34)n2)cc1,48.1% (inactive)
6,COc1ccc(C(=O)c2cc3c(N)c(C(=O)Nc4ccc(Br)cc4)sc3nc2C)cc1,88% (inactive)
7,O=C(N/N=C/c1ccc(O)c(O)c1)c1sc2ccccc2c1Cl,100% (inactive)
8,N#CSCC1CC(O)(c2ccccc2)C(c2ccccc2)C(c2ccc(F)cc2)O1 (stereo not given),51.3% (inactive)
9,O=C1Nc2c(ccc(Cl)c2Cl)/C1=C/c1ccc([N+](=O)[O-])cc1,98.1% (inactive)
10,CN1CCN(c2cc(F)c(NC3=C(Cl)C(=O)c4ncccc4C3=O)c(F)c2)CC1,-59.8% (active)
11,COC(=O)C1NC(=S)N(c2ccc(Cl)cc2)C1/C=C/c1ccccc1 (stereo not given),99.8% (inactive)
12,Cc1c2c(cc[n+]1Cc1ccccc1)c1ccc(OCc3ccccc3)cc1n2Cc1ccccc1,13.5% (inactive)
13,CC(=O)O[C@]1(C(C)=O)CC[C@H]2[C@@H]3C=C(Cl)C4=CC(=O)CC[C@]4(C)[C@H]3CC[C@@]21C,101% (inactive)
14,COc1cccc(CNCCN2C(=O)c3ccc4c5c(ccc(c35)C2=O)C(=O)N(CCNCc2cccc(OC)c2)C4=O)c1,120% (inactive)
15,CC(=O)N1c2ccccc2NC2=C(C(=O)N(C)C2(C)C)C1C (stereo not given),62.5% (inactive)
16,O=C(O)/C=C\C(=O)N1C/C(=C\c2ccccc2Cl)C(=O)/C(=C/c2ccccc2Cl)C1,2.41% (active)
17,O=C(Cc1ccc(/C=C/C(=O)c2ncc[nH]2)cc1)Nc1ccc(C(F)(F)F)cc1,78.9% (inactive)
18,CCC(C)C(N)C(=O)NNc1n[nH]c(=S)n1N (stereo not given),99.2% (inactive)
19,O=S(=O)(NCCCNc1nccc(-c2c(-c3cccc(O)c3)nc3occn23)n1)c1ccc(Br)cc1,137% (inactive)
20,COc1c(Cl)cc(Cl)c2ccc(C=C3C(=O)NC(=S)NC3=O)nc12,109% (inactive)
